Test: inhibitors of mitochondrial cytochrome c release, biochemical, purified mitochondria (AID 1603);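 also: mouse liver mitochondria challenged with calcium chloride; signal normalized to the plate average as 100%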
Conditions: stronger effect = lower value

First: O=C1CC2OCC=C3CN4CC[C@]56c7ccccc7N1C5[C@H]2[C@H]3CC46 (stereo not given in full)
Second: COc1ccc2c(c1)[C@]13CCCC[C@H]1[C@H](C2)N(C)CC3
The cytochrome c release ratio of the first is higher: 1 for the first, 0.98 for the second.

Compared with `C[C@H]1O[C@@H](O[C@H]2[C@@H](O)C[C@H](O[C@H]3[C@@H](O)C[C@H](O[C@H]4CC[C@]5(C)C6CC[C@]7(C)[C@@H](C8=CC(=O)OC8)CC[C@]7(O)C6CC[C@@H]5C4)O[C@@H]3C)O[C@@H]2C)C[C@H](O)[C@@H]1O` (stereo not given in full), `CO[C@H]1[C@H](O)[C@H](O[C@H]2CC[C@]3(C)C4CC[C@]5(C)C(C6=CC(=O)OC6)CC[C@]5(O)C4CC[C@@H]3C2)O[C@@H](C)[C@@H]1O` (stereo not given in full) is lower in cytochrome c release ratio: 1.31 for the first, 0.83 for the second.

First: COc1ccc2c(c1OC)C(=O)O[C@H]2[C@H]1c2cc3c(cc2CCN1C)OCO3
Second: CC(=O)C1=C(O)C2C3c4c[nH]c5cccc(c45)CC3C(C)(C)N2C1=O (stereo not given)
The cytochrome c release ratio of the first is lower: 1.06 for the first, 1.1 for the second.

Going from `C/C=C(\C)C(=O)O[C@H]1C[C@@H](OC(C)=O)[C@@]2(C(=O)OC)CO[C@@H]3C2[C@]12CO[C@](O)(C(=O)OC)[C@H]2[C@](C)(C12O[C@@]1(C)[C@H]1C[C@@H]2OC2OC=C[C@@]21O)[C@@H]3O` (stereo not given in full) to `CCC(C)C(=O)O[C@H]1[C@H](O)C2C(CN3CC(C)CCC3[C@@]2(C)O)C2C[C@]34O[C@]5(O)C(OC(=O)C(C)(O)C(C)O)CC[C@@]3(C)C5C(OC(C)=O)[C@@H](OC(C)=O)C4[C@@]21O` (stereo not given in full), the cytochrome c release ratio falls from 1.46 to 1.

Going from `C[C@@H]1CC[C@H]2[C@@H](C)C(=O)O[C@@H]3OC4(C)CC[C@@H]1[C@]32OO4` to `C=C1C2CC[C@H]3[C@]4(C)C[C@H](OC5OC(CO)C(OS(=O)(=O)O)C(OS(=O)(=O)O)C5OC(=O)CC(C)C)C[C@@H](C(=O)O)[C@H]4CC[C@]3(C2)[C@H]1O` (stereo not given in full), the cytochrome c release ratio rises from 1.15 to 1.3.

Test: inhibitors of polyQ protein aggregation (AID 1604)
Conditions: polyglutamine-induced protein aggregation inhibition assay; stronger effect = higher value; concentration not given here

Compared with `O=C1CC2OCC=C3CN4CC[C@]56c7ccccc7N1C5[C@H]2[C@H]3CC46` (stereo not given in full), `COc1ccc2c(c1)[C@]13CCCC[C@H]1[C@H](C2)N(C)CC3` is higher in inhibition of aggregation: 70.4% for the first, 78.2% for the second.

Compared with `C[C@H]1O[C@@H](O[C@H]2[C@@H](O)C[C@H](O[C@H]3[C@@H](O)C[C@H](O[C@H]4CC[C@]5(C)C6CC[C@]7(C)[C@@H](C8=CC(=O)OC8)CC[C@]7(O)C6CC[C@@H]5C4)O[C@@H]3C)O[C@@H]2C)C[C@H](O)[C@@H]1O` (stereo not given in full), `CO[C@H]1[C@H](O)[C@H](O[C@H]2CC[C@]3(C)C4CC[C@]5(C)C(C6=CC(=O)OC6)CC[C@]5(O)C4CC[C@@H]3C2)O[C@@H](C)[C@@H]1O` (stereo not given in full) is higher in inhibition of aggregation: 76% for the first, 94.4% for the second.

Going from `COc1ccc2c(c1OC)C(=O)O[C@H]2[C@H]1c2cc3c(cc2CCN1C)OCO3` to `CC(=O)C1=C(O)C2C3c4c[nH]c5cccc(c45)CC3C(C)(C)N2C1=O` (stereo not given), the inhibition of aggregation falls from 71.9% to -15.2%.

Compared with `C/C=C(\C)C(=O)O[C@H]1C[C@@H](OC(C)=O)[C@@]2(C(=O)OC)CO[C@@H]3C2[C@]12CO[C@](O)(C(=O)OC)[C@H]2[C@](C)(C12O[C@@]1(C)[C@H]1C[C@@H]2OC2OC=C[C@@]21O)[C@@H]3O` (stereo not given in full), `CCC(C)C(=O)O[C@H]1[C@H](O)C2C(CN3CC(C)CCC3[C@@]2(C)O)C2C[C@]34O[C@]5(O)C(OC(=O)C(C)(O)C(C)O)CC[C@@]3(C)C5C(OC(C)=O)[C@@H](OC(C)=O)C4[C@@]21O` (stereo not given in full) is lower in inhibition of aggregation: 72.4% for the first, 1.96% for the second.

Compared with `C[C@@H]1CC[C@H]2[C@@H](C)C(=O)O[C@@H]3OC4(C)CC[C@@H]1[C@]32OO4`, `C=C1C2CC[C@H]3[C@]4(C)C[C@H](OC5OC(CO)C(OS(=O)(=O)O)C(OS(=O)(=O)O)C5OC(=O)CC(C)C)C[C@@H](C(=O)O)[C@H]4CC[C@]3(C2)[C@H]1O` (stereo not given in full) is lower in inhibition of aggregation: 79.2% for the first, 74.7% for the second.

Test: enhancers of glutamate uptake in motor neurons, MN-1 cell line (AID 1612);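 also: 0% = mean of DMSO vehicle wells on each plate; positive means more glutamate uptake than control and negative means less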
Conditions: MN-1 motor neuron cells, stronger effect = higher value

Compared with `O=C1CC2OCC=C3CN4CC[C@]56c7ccccc7N1C5[C@H]2[C@H]3CC46` (stereo not given in full), `COc1ccc2c(c1)[C@]13CCCC[C@H]1[C@H](C2)N(C)CC3` is higher in glutamate uptake change: -17.6% for the first, 6.18% for the second.

Compared with `C[C@H]1O[C@@H](O[C@H]2[C@@H](O)C[C@H](O[C@H]3[C@@H](O)C[C@H](O[C@H]4CC[C@]5(C)C6CC[C@]7(C)[C@@H](C8=CC(=O)OC8)CC[C@]7(O)C6CC[C@@H]5C4)O[C@@H]3C)O[C@@H]2C)C[C@H](O)[C@@H]1O` (stereo not given in full), `CO[C@H]1[C@H](O)[C@H](O[C@H]2CC[C@]3(C)C4CC[C@]5(C)C(C6=CC(=O)OC6)CC[C@]5(O)C4CC[C@@H]3C2)O[C@@H](C)[C@@H]1O` (stereo not given in full) is lower in glutamate uptake change: 5.63% for the first, -17.6% for the second.

Going from `COc1ccc2c(c1OC)C(=O)O[C@H]2[C@H]1c2cc3c(cc2CCN1C)OCO3` to `CC(=O)C1=C(O)C2C3c4c[nH]c5cccc(c45)CC3C(C)(C)N2C1=O` (stereo not given), the glutamate uptake change rises from 13.5% to 28.8%.

First: C/C=C(\C)C(=O)O[C@H]1C[C@@H](OC(C)=O)[C@@]2(C(=O)OC)CO[C@@H]3C2[C@]12CO[C@](O)(C(=O)OC)[C@H]2[C@](C)(C12O[C@@]1(C)[C@H]1C[C@@H]2OC2OC=C[C@@]21O)[C@@H]3O (stereo not given in full)
Second: CCC(C)C(=O)O[C@H]1[C@H](O)C2C(CN3CC(C)CCC3[C@@]2(C)O)C2C[C@]34O[C@]5(O)C(OC(=O)C(C)(O)C(C)O)CC[C@@]3(C)C5C(OC(C)=O)[C@@H](OC(C)=O)C4[C@@]21O (stereo not given in full)
The glutamate uptake change of the first is higher: 12.4% for the first, 2.79% for the second.

First: C[C@@H]1CC[C@H]2[C@@H](C)C(=O)O[C@@H]3OC4(C)CC[C@@H]1[C@]32OO4
Second: C=C1C2CC[C@H]3[C@]4(C)C[C@H](OC5OC(CO)C(OS(=O)(=O)O)C(OS(=O)(=O)O)C5OC(=O)CC(C)C)C[C@@H](C(=O)O)[C@H]4CC[C@]3(C2)[C@H]1O (stereo not given in full)
The glutamate uptake change of the first is higher: 20.6% for the first, 4.94% for the second.

Source: PubChem BioAssay
